One experiment has as its target Albumin (Bos taurus) (UniProt P02769). Kind of experiment: compounds binding labelled BSA control protein – biochemical, small-molecule microarray, Alexa647 label, 635/667 nm fluorescence, artefact control for SMM control protein annotation, profiling panel (AID 1118).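 Note: score merges 667 nm emission intensity and signal-to-noise per printed compound spot.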 The following applies: BSA-A647 binding, fluorescence 635 nm, higher = more signal.
Experiment [1] is described as follows: probe aXIP binding to arrayed compounds – biochemical, NeuroSMM set, 635/667 nm fluorescence, primary screen (AID 1119).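 Note: probe is the protein aXip251-270 applied at 1 µg/mL to compound-printed slides; binding of probe to printed compounds measured as 667 nm fluorescence plus signal to noise.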 The conditions noted are these: small-molecule microarray, higher = more signal, called active from +8 up or from −8 down.
A short description of experiment [2]: probe aNOTCH3 binding on compound microarray – biochemical, small-molecule microarray, 635/667 nm fluorescence, primary screen (AID 1120).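 Note: probe is a biotin-tagged antibody raised against NOTCH3 rather than NOTCH3 protein; score merges spot fluorescence near 667 nm with spot signal to noise.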 The following applies: higher = more signal.
A short description of experiment [3]: probe aNOTCH2 binding on compound microarray – biochemical, small-molecule microarray, 635/667 nm fluorescence, primary screen (AID 1121).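 Note: score merges feature fluorescence read at 667 nm with its signal to noise.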 The following applies: higher = more signal.
The target of experiment [4] is Carbonic anhydrase 2 (Homo sapiens) (UniProt P00918). Kind of experiment: compounds binding carbonic anhydrase 2 – biochemical, small-molecule microarray, Alexa647-labelled CAII, profiling panel (AID 1122). The conditions noted are these: CAII-A647 binding fluorescence, higher = more signal.
Experiment [5] can be described thus: COS7 lysate on small-molecule microarray, probe aHis, 635 nm (AID 1123).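 Note: z-score combines 667nm fluorescence intensity with signal-to-noise per printed compound spot.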 The conditions noted are these: COS7 cell lysate, fluorescence, higher = more signal.
Experiment [6] can be described thus: probe aLAP1 signal on lysate-treated microarray – cell lysate, small-molecule microarray, COS7 lysate, primary screen (AID 1124).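 Note: lysate comes from COS7 cells expressing LAP1 and is applied at 0.3 µg/mL; score merges spot fluorescence near 667 nm with signal-to-noise over triplicate slides.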 The conditions noted are these: probe aLAP1, fluorescence, higher = more signal.
Another experiment has as its system Sam68 (KHDRBS1). The experiment can be described thus: compounds binding KHDRBS1 protein – biochemical, small-molecule microarray, 635 nm fluorescence, primary screen (AID 1125).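 Note: score merges 667 nm channel intensity with signal to noise over triplicate slides.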 The following applies: higher = more signal.
In experiment [7] the test system is Chordin-like protein 2 (CHRDL2). The experiment can be described thus: compounds binding chordin-like 2 – biochemical, small-molecule microarray, 635 nm fluorescence, primary screen (AID 1126).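 Note: printed compound slides probed with Chrdl2 protein at 4 µg/mL for 1 h at 4 C; score merges 667 nm emission intensity with signal to noise over three replicate slides.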 The conditions noted are these: fluorescence 635 nm, higher = more signal.
The target in experiment [8] is Concanavalin-A (Canavalia ensiformis) (UniProt P02866). Kind of experiment: compounds binding concanavalin A lectin – biochemical, small-molecule microarray, Alexa647 label, 635 nm, artefact control for SMM control protein annotation, primary screen (AID 1127).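 Note: z combines 667 nm emission intensity with signal-to-noise across three replicate slides.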 The following applies: ConA-A647 binding fluorescence, higher = more signal.
Concanavalin-A (Canavalia ensiformis), sequence (P02866 whole entry, looked up): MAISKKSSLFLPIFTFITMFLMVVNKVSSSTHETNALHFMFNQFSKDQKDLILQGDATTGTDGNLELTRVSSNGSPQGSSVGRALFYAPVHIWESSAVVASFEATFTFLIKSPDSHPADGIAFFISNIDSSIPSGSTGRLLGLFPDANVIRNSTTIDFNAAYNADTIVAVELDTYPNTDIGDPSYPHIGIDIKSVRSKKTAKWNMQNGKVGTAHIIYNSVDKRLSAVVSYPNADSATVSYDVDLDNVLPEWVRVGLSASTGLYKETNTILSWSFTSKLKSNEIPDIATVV
The nature of experiment [9]: compounds binding Alexa647 anti-His antibody – biochemical, small-molecule microarray, 635 nm fluorescence, artefact control for SMM control protein annotation, primary screen (AID 1128).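 Note: score merges feature fluorescence with signal-to-noise for each printed compound spot.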 The conditions noted are these: higher = more signal.
Experiment [10] concerns Human papillomavirus type 1a E7 protein (residues 1-88). The experiment can be described thus: HPV1a E7 small-molecule binders, primary screen, biochemical, small-molecule microarray, residues 1-88, 635 nm (AID 1129). The conditions noted are these: small-molecule microarray binding, fluorescence 635 nm; higher = more signal.
Experiment [11] addresses Focal adhesion kinase 1 (Homo sapiens) (UniProt Q05397). Kind of experiment: PTK2 protein binding on printed compound slides – biochemical, small-molecule microarray, 635/667 nm fluorescence, BSA, DTT, primary screen (AID 1130).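 Note: composite of spot emission at 667 nm and signal to noise over triplicate slides.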 The conditions noted are these: 635 nm fluorescence, higher = more signal.
For experiment [12], the system named is Fibrinogen (Alexa647-labelled). Kind of experiment: Alexa647-fibrinogen binding to printed small molecules – biochemical, small-molecule microarray, 635/667 nm fluorescence, artefact control for SMM control-protein annotation, profiling panel (AID 1131).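 Note: z-score merges 667 nm fluorescence with per-spot signal-to-noise over triplicate slides.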 The following applies: fibrinogen-A647 binding fluorescence, higher = more signal.
The target of experiment [13] is Follistatin (Homo sapiens) (UniProt P19883). The experiment can be described thus: FST protein binding to printed compounds – biochemical, small-molecule microarray, 635/667 nm fluorescence, primary screen (AID 1132). The following applies: 635 nm fluorescence, higher = more signal.
Follistatin (Homo sapiens), sequence (P19883 whole entry, looked up): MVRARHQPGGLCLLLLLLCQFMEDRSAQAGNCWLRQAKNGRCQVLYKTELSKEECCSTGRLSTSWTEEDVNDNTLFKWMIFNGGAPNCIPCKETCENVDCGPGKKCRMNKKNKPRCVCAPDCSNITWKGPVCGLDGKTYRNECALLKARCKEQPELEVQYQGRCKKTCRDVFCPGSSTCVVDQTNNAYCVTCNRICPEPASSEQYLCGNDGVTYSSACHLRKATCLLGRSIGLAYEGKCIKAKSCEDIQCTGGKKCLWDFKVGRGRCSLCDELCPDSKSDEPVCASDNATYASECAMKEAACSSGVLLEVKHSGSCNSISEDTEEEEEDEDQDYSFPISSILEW
Experiment [14] deals with Fibroblast growth factor 2 (Homo sapiens) (UniProt P09038). The experiment can be described thus: basic fibroblast growth factor binding to printed compounds – biochemical, small-molecule microarray, 635/667 nm fluorescence, primary screen (AID 1133). The conditions noted are these: FGF2, fluorescence 635/667, higher = more signal.
Fibroblast growth factor 2 (Homo sapiens), sequence (P09038 whole entry, looked up): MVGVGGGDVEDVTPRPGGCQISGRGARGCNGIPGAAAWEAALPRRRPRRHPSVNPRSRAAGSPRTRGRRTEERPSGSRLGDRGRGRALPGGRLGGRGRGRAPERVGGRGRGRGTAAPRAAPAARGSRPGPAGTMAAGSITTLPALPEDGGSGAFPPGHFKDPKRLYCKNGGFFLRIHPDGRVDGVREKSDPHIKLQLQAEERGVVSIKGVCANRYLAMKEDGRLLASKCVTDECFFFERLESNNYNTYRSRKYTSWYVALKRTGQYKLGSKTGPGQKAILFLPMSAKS
Experiment [15] can be described thus: JC-1 mitochondrial potential readout, lung cancer cells – cell-based, A549, JC-1 fluorescence, basal, 24 h, 100 nL, profiling panel (AID 1138).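 Note: A549 lung adenocarcinoma cells under basal conditions with no added stimulus; test concentration not given here.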 The conditions noted are these: higher = more signal.
For a further experiment, the system named is Lefty1. The experiment can be described thus: Lefty1 protein binding to printed compounds – biochemical, small-molecule microarray, 635/667 nm fluorescence, primary screen (AID 1139). The conditions noted are these: fluorescence 635/667, higher = more signal.
Experiment [16] deals with wheat germ agglutinin (Triticum aestivum), Alexa647-labelled. Kind of experiment: Alexa647-WGA lectin binding to printed small molecules – biochemical, small-molecule microarray, 635/667 nm fluorescence, artefact control for SMM control-protein annotation, profiling panel (AID 1140).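 Note: score merges 667 nm feature emission with signal to noise over triplicate slides.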 The following applies: WGA-A647 binding, 635 nm fluorescence, higher = more signal.
In experiment [17] the target is Luciferin 4-monooxygenase (Photinus pyralis) (UniProt P08659). The experiment can be described thus: inhibition of purified Photinus pyralis luciferase – biochemical, luminescence, purified enzyme, 2006 set, primary screen (AID 1141).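 Note: cell-free assay with purified firefly luciferase at 100 ng per well in PBS; test concentration not given here.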 The conditions noted are these: purified firefly luciferase, SteadyGlo luminescence, 30 min; higher = more signal, called active from +8 up or from −8 down.
Luciferin 4-monooxygenase (Photinus pyralis), sequence (P08659 whole entry, looked up): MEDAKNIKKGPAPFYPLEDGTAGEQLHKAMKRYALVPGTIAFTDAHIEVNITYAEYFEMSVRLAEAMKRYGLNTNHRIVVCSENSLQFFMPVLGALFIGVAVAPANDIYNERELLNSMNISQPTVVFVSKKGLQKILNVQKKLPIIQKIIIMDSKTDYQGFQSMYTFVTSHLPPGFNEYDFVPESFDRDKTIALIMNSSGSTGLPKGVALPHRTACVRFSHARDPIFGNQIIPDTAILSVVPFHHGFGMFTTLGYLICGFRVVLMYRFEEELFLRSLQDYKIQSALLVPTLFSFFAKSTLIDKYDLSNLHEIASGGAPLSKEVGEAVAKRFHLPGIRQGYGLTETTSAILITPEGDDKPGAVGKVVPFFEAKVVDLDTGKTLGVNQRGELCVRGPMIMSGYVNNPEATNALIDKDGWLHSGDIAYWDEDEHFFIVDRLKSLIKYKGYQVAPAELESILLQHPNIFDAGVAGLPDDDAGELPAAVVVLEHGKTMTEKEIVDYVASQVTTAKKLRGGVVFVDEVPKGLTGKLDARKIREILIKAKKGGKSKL

Calls of active or inactive are those of the source.

Focal adhesion kinase 1 (Homo sapiens), sequence (Q05397 whole entry, looked up): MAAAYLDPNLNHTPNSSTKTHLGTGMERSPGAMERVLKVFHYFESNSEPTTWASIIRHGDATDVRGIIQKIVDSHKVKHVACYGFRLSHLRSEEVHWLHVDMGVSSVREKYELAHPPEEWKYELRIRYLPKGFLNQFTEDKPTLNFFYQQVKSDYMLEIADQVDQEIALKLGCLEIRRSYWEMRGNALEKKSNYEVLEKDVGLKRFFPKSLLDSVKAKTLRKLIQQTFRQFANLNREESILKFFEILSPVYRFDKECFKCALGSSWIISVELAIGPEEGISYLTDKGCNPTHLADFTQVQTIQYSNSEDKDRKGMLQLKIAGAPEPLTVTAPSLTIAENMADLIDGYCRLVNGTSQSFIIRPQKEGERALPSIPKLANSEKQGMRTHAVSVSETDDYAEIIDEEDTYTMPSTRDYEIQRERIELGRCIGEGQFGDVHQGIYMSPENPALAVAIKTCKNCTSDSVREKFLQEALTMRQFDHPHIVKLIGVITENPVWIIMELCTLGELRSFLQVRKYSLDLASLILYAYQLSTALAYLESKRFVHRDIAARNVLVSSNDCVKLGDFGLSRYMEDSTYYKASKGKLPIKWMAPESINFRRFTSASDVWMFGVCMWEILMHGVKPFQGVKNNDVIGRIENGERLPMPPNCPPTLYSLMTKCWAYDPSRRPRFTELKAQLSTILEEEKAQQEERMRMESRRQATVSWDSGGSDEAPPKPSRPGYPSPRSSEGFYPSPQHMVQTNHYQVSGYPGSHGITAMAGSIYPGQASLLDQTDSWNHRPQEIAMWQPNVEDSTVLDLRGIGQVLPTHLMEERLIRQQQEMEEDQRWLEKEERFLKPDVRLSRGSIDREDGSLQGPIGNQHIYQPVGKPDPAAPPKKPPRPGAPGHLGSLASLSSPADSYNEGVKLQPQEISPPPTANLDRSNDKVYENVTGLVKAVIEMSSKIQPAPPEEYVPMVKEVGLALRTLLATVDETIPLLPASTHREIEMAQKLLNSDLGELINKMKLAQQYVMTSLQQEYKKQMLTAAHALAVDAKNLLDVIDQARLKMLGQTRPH
Albumin (Bos taurus), sequence (P02769 whole entry, looked up): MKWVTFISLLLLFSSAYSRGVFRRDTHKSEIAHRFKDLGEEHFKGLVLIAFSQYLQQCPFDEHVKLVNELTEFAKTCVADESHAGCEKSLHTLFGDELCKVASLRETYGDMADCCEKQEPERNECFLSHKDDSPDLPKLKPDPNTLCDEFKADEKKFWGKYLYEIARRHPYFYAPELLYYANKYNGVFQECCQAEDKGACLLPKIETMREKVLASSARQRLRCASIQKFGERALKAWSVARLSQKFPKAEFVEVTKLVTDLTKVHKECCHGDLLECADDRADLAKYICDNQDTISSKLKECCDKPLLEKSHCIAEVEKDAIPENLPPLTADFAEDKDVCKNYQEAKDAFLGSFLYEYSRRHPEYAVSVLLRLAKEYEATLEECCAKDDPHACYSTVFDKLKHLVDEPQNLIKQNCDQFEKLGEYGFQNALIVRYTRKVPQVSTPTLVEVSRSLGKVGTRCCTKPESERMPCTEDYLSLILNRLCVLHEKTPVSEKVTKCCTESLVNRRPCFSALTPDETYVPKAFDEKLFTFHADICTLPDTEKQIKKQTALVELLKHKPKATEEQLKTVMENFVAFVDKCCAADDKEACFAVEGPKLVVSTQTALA

For `COc1ccc(C#Cc2ccc3c(c2)[C@]2(C(=O)N3)[C@H](C(=O)N3CCN(c4ncccn4)CC3)[C@H]3C(=O)O[C@H](c4ccccc4)[C@H](c4ccccc4)N3[C@@H]2c2ccc(O)cc2)cc1`, the composite z-score in the experiment with Albumin (Bos taurus) was 0.413; in experiment [2], -0.184; in experiment [3] it was 0.0086; in [4], 0.327; in experiment [5] it was 1.19; in experiment [6], 0.76. For the same compound, the composite z-score with Sam68 (KHDRBS1) is 1.3; in experiment [7], 0.7; in experiment [8] it was 1.05; in experiment [9] it was 0.658; in experiment [10] it was 1.2; in [11], 0.392. Further, the composite z-score worked out at 0.972 in experiment [12]; 1.2 in [13]; 0.485 in experiment [14]; 0.884 in the experiment on Lefty1; 0.4 in [16]. In addition, in experiment [1], the composite Z-score is 0.345 (inactive). The z-score is -0.799 in [15] and -0.374 (inactive) in experiment [17].

Regarding `C=C(C)[C@@H]1CC=C(C(O)C2C=CC3C(=O)N(Cc4ccccc4)C(=O)C3N2n2cnnc2)CC1` (stereo not given in full), the composite z-score with Albumin (Bos taurus) was 0.936; in experiment [2], 0.0297; in experiment [3], -0.0907; in experiment [4], 0.751; in experiment [5], 0.341; in experiment [6], -0.24. Further, the composite z-score in the experiment with Sam68 (KHDRBS1) was -0.0341; in experiment [7], -0.918; in [8], 0.317; in experiment [9] it was -0.087; in [10], -0.124; in [11], 0.0147. Moreover, the composite z-score in [12] is 0.818; in experiment [13], 0.507; in experiment [14], -0.759; in the experiment with Lefty1 it was 0.551; in experiment [16] it was 1.19. For the same compound, the composite Z-score in experiment [1] was -0.619 (inactive). Besides, the z-score was -1.11 in [15] and 1.67 (inactive) in [17].

As for `COc1ccc(C#Cc2ccc3c(c2)[C@]2(C(=O)N3)[C@H](C(=O)N3CCc4cc(OC)c(OC)cc4C3)[C@H]3C(=O)O[C@H](c4ccccc4)[C@H](c4ccccc4)N3[C@@H]2c2ccc(OCCO)cc2)cc1`, the composite z-score in the experiment with Albumin (Bos taurus) is -0.0155; in experiment [2], 0.0762; in experiment [3], -0.0859; in experiment [4], 0.136; in experiment [5] it was 1.19; in experiment [6], 0.351. Moreover, the composite z-score with Sam68 (KHDRBS1) came out at 1.24; in experiment [7], 0.523; in [8] it was 1.07; in experiment [9], 0.441; in [10], 1.2; in [11], 1.1. Also, the composite z-score in [12] stood at 0.821; in experiment [13], 1.21; in experiment [14], 1.24; in the experiment with Lefty1 it was 0.941; in experiment [16] it was 1.17. Moreover, the composite Z-score in experiment [1] was 0.289 (inactive). Also, the z-score in experiment [15] was -1.09; in [17] it was -0.297 (inactive).

Consider `O[C@@H](Cc1ccccc1)[C@@H](/C=C/c1ccccc1)NCc1ccccc1Br`, for which the composite z-score with Albumin (Bos taurus) was -0.786; in [2] it was -0.358; in experiment [3], -0.192; in experiment [4] it was -0.53; in experiment [5] it was 0.0935; in experiment [6], -0.329. In addition, the composite z-score is -0.815 with Sam68 (KHDRBS1); -0.77 in experiment [7]; -1.05 in experiment [8]; -0.538 in experiment [9]; -0.85 in experiment [10]; -0.716 in [11]. Further, the composite z-score in experiment [12] was -0.354; in experiment [13], -1.19; in experiment [14], -1.14; in the experiment on Lefty1, -1.64; in experiment [16], 0.217. The composite Z-score in [1] is -0.577 (inactive). Besides, the z-score in [15] is 0.772; in [17], 0.284 (inactive).

For the compound `C/C=C/[C@H](CCn1cc([C@H](O)c2ccccc2)nn1)[Si](C)(C)c1ccc(OC)cc1`, the composite z-score with Albumin (Bos taurus) is -0.7; in [2], -0.359; in [3], -0.181; in [4] it was 0.017; in experiment [5], -0.092; in [6], 0.612. The composite z-score with Sam68 (KHDRBS1) is -0.971; in experiment [7] it was -0.4; in experiment [8], -0.971; in experiment [9], 0.382; in experiment [10], -0.559; in experiment [11] it was -0.3. For the same compound, the composite z-score in experiment [12] is -1.17; in experiment [13] it was -0.735; in experiment [14], -0.997; with Lefty1 it was -0.781; in experiment [16], -0.777. Also, in experiment [1], the composite Z-score is -0.0164 (inactive). Further, the z-score in experiment [15] was 0.45; in experiment [17], 0.173 (inactive).

Values taken from PubChem BioAssay.
